Data as given in PubChem BioAssay (Tox21).
Records with an inconclusive call do not appear. A number with no mark means an inactive call. The call rests on the fitted dose curve; in most records, active means well fitted cell-killing curve with a large enough effect in the repeat runs; inconclusive means weak or mixed curves; inactive means no such curve, though single readings can be large or run the other way.

Experiment: qHTS assay to identify small molecule antagonists of the peroxisome proliferator-activated receptor delta (PPARd) signaling pathway - cell viability counter screen (AID 743213); further: nearly all actives have a fitted effect of over 50% in size
Settings: PPARd-bla HEK293H viability, CellTiter-Glo luminescence, 17 h; series mostly up to 62 µM; viability change, negative = cytotoxic: at the top concentration
Excerpt: U.S. Tox21 Program National Center for Advancing Translational Sciences [NCATS] NIH Chemical Genomics Center [NCGC] U.S. Environmental Protection Agency [EPA] National Institutes of Environmental Health Sciences [NIEHS] National Toxicology Program [NTP] U.S. Food and Drug Administration [FDA] Tox21 Assay Overview: The peroxisome proliferator-activated receptors (PPARs) are lipid-activated transcription factors of the nuclear receptor superfamily with three distinct subtypes namely PPAR alpha, PPAR delta (PPARd) and PPAR gamma. All these subtypes heterodimerizes with Retinoid X receptor (RXR) and have different physiological functions. […] To identify the compounds that inhibit PPAR-delta signaling, GeneBLAzer PPAR delta UAS-bla HEK293H cell line (Invitrogen, Carlsbad, CA, USA) containing a beta-lactamase reporter gene under the control of an Upstream Activator Sequence (UAS) was used to screen the Tox21 compound library. The cytotoxicity of the Tox21 compound library against the PPARd-bla cell line was tested in parallel by measuring the cell viability using CellTiter-Glo assay (Promega, Madison, WI) in the same wells.
Tox21 Assay Protocol Summary: PPARd-bla cells were dispensed at 3000 cells/5uL/well in 1536-well black wall/clear bottom plates using a Multidrop Combi (Thermo Fisher Scientific, Waltham, MA) dispenser. After the assay plates were incubated at 37 C and 5% CO2 for 5 h, 23 nL of compounds dissolved in DMSO, positive controls or DMSO only was transferred to the assay plate by a Pintool station (Kalypsys, San Diego, CA), followed by addition of 1ul L165041 (300 nM, final concentration in the wells). The assay plates were incubated at 37 C for 17 h, and then 1 uL of LiveBLAzerTM B/G FRET substrate was added using a Bioraptr Flying Reagent Dispenser (FRD) workstation (Beckman Coulter, Indianapolis, IN, USA). The assay plates were incubated at room temperature for 2 h and fluorescence intensity was measured by an Envision plate reader (PerkinElmer, Shelton, CT). For cell viability readout that measures cytotoxicity, 3 ul/well of CellTiter-Glo reagent was added into the assay plates using a Bioraptr FRD. After 30 min incubation at room temperature, the luminescence intensity in the plates was measured using a ViewLux plate reader (PerkinElmer).
On the % scale 0 is the no-effect control and ±100 the full control effect.

Q: With `CCC(C)CCCC(C)(C)O` (stereo not given) as the compound, how does the “viability change, negative = cytotoxic” value read?
A: Its value is 5.37%.

Q: With `CC(C)NC(=O)c1ccccc1N` as the compound, how does the “viability change, negative = cytotoxic” value read?
A: The value was -6.01%.

Q: For `C/C(=C(\CCO)SS/C(CCO)=C(\C)N(C=O)Cc1cnc(C)nc1N)N(C=O)Cc1cnc(C)nc1N`, which “viability change, negative = cytotoxic” value is on record?
A: Its value is 4.65%.

Q: With `CCCCCCCCCCCCSC#N` as the compound, how does the “viability change, negative = cytotoxic” value read?
A: Its value is -12.1%.

Q: For `O=C(OCCN1CCOCC1)c1cccnc1Nc1cccc(C(F)(F)F)c1`, which “viability change, negative = cytotoxic” value is on record?
A: The value was -6.2%.

Q: With `CC(C)Cc1nccs1` as the compound, how does the “viability change, negative = cytotoxic” value read?
A: The value was -4.99% [at 80.4 µM].

Q: With `O=S(=O)(O)c1cc(Cl)c(Cl)cc1Cl` as the compound, how does the “viability change, negative = cytotoxic” value read?
A: The value was 15.5%.

Q: Which “viability change, negative = cytotoxic” value does the source give for `O=C(O)c1ccc2c(c1)nc(C(=O)NC1CCN(C3CC3)CC1)n2Cc1cc(-c2ccc(Cl)s2)on1` here?
A: Its value is -24.1% [at 28.9 µM].

Q: Which “viability change, negative = cytotoxic” value does the source give for `COc1ccc(CN(CCN(C)C)c2ncccn2)cc1` here?
A: Its value is 19.2%.

Q: With `CC1(C)C(=O)NC(=O)N1CO` as the compound, how does the “viability change, negative = cytotoxic” value read?
A: The value was 6.81%.

Q: Which “viability change, negative = cytotoxic” value does the source give for `O=C(c1ccc(Cl)cc1)c1ccc(Cl)cc1` here?
A: Its value is 2.77%.

Q: With `CC(=O)Nc1cccc(N)c1` as the compound, how does the “viability change, negative = cytotoxic” value read?
A: The value was 2.66% [at 80.4 µM].

Q: Which “viability change, negative = cytotoxic” value does the source give for `CC(C)(C)c1ccc(CCC=O)cc1` here?
A: Its value is -1.48%.

Q: With `O=C1c2ccccc2C(=O)C1c1ccc2ccccc2n1` as the compound, how does the “viability change, negative = cytotoxic” value read?
A: The value was -24.2%.

Q: For `O=c1[nH]nc(-c2ccc([N+](=O)[O-])o2)o1`, which “viability change, negative = cytotoxic” value is on record?
A: The value was 1.86%.

Q: For `CC(C)(O)C(=O)O`, which “viability change, negative = cytotoxic” value is on record?
A: Its value is 1.92%.

Q: Which “viability change, negative = cytotoxic” value does the source give for `CCCC1CCCC(=O)O1` (stereo not given) here?
A: The value was -4.25%.

Q: Which “viability change, negative = cytotoxic” value does the source give for `CCCC(=O)OCc1ccccc1` here?
A: The value was 4.7%.

Q: Which “viability change, negative = cytotoxic” value does the source give for `COC(=O)c1cc(Cl)ccc1[N+](=O)[O-]` here?
A: The value was 0.108%.

Q: Which “viability change, negative = cytotoxic” value does the source give for `CO[C@@H]1COCC[C@@H]1N[C@@H]1CC[C@@](C(=O)N2CCc3ncc(C(F)(F)F)cc3C2)(C(C)C)C1` here?
A: The value was -13.6%.

Q: For `c1ccc(CN(Cc2ccccc2)Cc2ccccc2)cc1`, which “viability change, negative = cytotoxic” value is on record?
A: Its value is 14.8%.

Q: For `O=C1CCCN1CCO`, which “viability change, negative = cytotoxic” value is on record?
A: Its value is 0.341%.

Q: For `CC(C)=CCCC(C)C=O` (stereo not given), which “viability change, negative = cytotoxic” value is on record?
A: Its value is 1.47%.

Q: Which “viability change, negative = cytotoxic” value does the source give for `CCCCCCCCCCCCN1CCOCC1` here?
A: Its value is -14.5%.

Q: With `Cc1c(N=C=O)cccc1N=C=O` as the compound, how does the “viability change, negative = cytotoxic” value read?
A: The value was -2.47% [at 80.4 µM].

Q: Which “viability change, negative = cytotoxic” value does the source give for `CC(C)(C)c1cc(C=O)cc(C(C)(C)C)c1O` here?
A: Its value is 17.1%.

Q: With `CCCCCCCCNC` as the compound, how does the “viability change, negative = cytotoxic” value read?
A: Its value is -8.95%.

Q: Which “viability change, negative = cytotoxic” value does the source give for `Cc1ccccc1CCO` here?
A: Its value is -4.84%.

Q: With `O=C(Nc1ccc2c(c1)Cc1ccccc1-2)C(F)(F)F` as the compound, how does the “viability change, negative = cytotoxic” value read?
A: The value was -12.4%.

Q: Which “viability change, negative = cytotoxic” value does the source give for `Cc1ccc(S(=O)(=O)NC(=O)NC2CCCC2)cc1` here?
A: The value was 11.5%.

Q: Which “viability change, negative = cytotoxic” value does the source give for `CCC1=C(C)CN(C(=O)NCCc2ccc(S(=O)(=O)NC(=O)NC3CCC(C)CC3)cc2)C1=O` (stereo not given) here?
A: Its value is -17.5%.

Q: With `CCCCCCCCC(=O)OCC(C)OC(=O)CCCCCCCC` (stereo not given) as the compound, how does the “viability change, negative = cytotoxic” value read?
A: Its value is 8.95% [at 80.4 µM].

Q: For `CC(=O)Nc1ccccc1O`, which “viability change, negative = cytotoxic” value is on record?
A: The value was -1.81%.

Q: With `CCCc1nc(C)c2c(=O)[nH]c(-c3cc(S(=O)(=O)N4CCN(CC)CC4)ccc3OCC)nn12` as the compound, how does the “viability change, negative = cytotoxic” value read?
A: The value was 0.0922%.

Q: For `O=C(O)c1c2ccccc2cc2ccccc12`, which “viability change, negative = cytotoxic” value is on record?
A: Its value is 0.327%.

Q: For `CCC(C(=O)O)c1ccc(N2Cc3ccccc3C2=O)cc1` (stereo not given), which “viability change, negative = cytotoxic” value is on record?
A: The value was -16.3%.

Q: For `CCCCCCCCCCCCCCCCN`, which “viability change, negative = cytotoxic” value is on record?
A: Its value is -1.76%.

Q: With `COC(=O)C(C)(C)C` as the compound, how does the “viability change, negative = cytotoxic” value read?
A: Its value is -14.8% [at 80.4 µM].

Q: Which “viability change, negative = cytotoxic” value does the source give for `CC1(C)[C@@H]2CC[C@]3(C2)[C@@H]1C(=O)CCC3(C)C` here?
A: Its value is 5.81%.

Q: Which “viability change, negative = cytotoxic” value does the source give for `COc1cc(CNC(=O)CCCC/C=C/C(C)C)ccc1O` here?
A: The value was -11%.
